# Screens from PubChem.
# ZTA counter – counter-screen for EBNA-1 inhibitors: inhibitors of Epstein-Barr virus ZTA | P03206 | ZTA-DNA binding, fluorescence polarization | inhibition, % at 11 µM | 320,000 compounds, 0.15% hits; in the data active means inhibition above about 33%
# rCAG RNA binder – r(CAG) repeat RNA binding. 370,000 compounds, 1.3% hits. TO-PRO-1 dye displacement fluorescence. AID 651821. inhibition, % at 3 µM;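 active means inhibition above the plate cutoff, the mean of all test compounds on that plate plus 3 SD, cut at about 35% in these data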;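 further: 0% = DMSO alone and 100% = 100 µM mitoxantrone as full dye displacement; higher means more dye released from RNA so lower well fluorescence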
# PAFAH1B3 inh – inhibitors of human PAFAH1B3 | Q15102 | recombinant PAFAH1B3, FP-rhodamine probe, fluorescence polarization | inhibition, % at 3.39 µM | 340,000 compounds, 0.28% hits | AID 492972;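 active means inhibition above the screen-wide average of all tested compounds plus 3 SD, cut at about 25% in these data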;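 further: 0% = enzyme with DMSO only and 100% = wells lacking PAFAH1B3 protein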
# Target sequence (Q15102 whole entry, looked up): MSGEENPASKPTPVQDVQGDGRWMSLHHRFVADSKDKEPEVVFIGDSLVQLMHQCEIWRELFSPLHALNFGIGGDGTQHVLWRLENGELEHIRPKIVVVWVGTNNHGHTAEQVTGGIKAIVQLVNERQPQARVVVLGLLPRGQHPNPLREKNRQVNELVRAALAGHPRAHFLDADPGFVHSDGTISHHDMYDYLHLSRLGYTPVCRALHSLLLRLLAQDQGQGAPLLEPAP
# EBNA-1 inh – blocks EBNA-1 binding to DNA; EBNA-1 DNA binding, fluorescence polarization; inhibition, % at 14.8 µM; 300,000 compounds, 0.34% hits; AID 1950; in the data active means inhibition above about 28%
# PAFAH1B2 FP inh – inhibitors of human PAFAH1B2; AID 492953; recombinant PAFAH1B2, FP-rhodamine activity probe, fluorescence polarization; inhibition, % at 3.39 µM; 340,000 compounds, 1.2% hits;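 active means inhibition above the mean of all tested compounds plus 3 SD, cut at about 24% in these data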;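 further: 0% = enzyme with DMSO and 100% = wells lacking PAFAH1B2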
# Target sequence (P68402 whole entry, looked up): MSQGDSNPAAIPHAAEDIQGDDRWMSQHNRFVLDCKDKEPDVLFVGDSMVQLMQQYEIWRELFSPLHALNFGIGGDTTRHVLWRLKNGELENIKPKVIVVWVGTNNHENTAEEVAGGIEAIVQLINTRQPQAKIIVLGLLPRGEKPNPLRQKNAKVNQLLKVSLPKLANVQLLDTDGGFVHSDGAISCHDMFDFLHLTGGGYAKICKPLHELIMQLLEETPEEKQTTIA
# PAFAH2 FP inh – inhibitors of human PAFAH2; Q99487; recombinant PAFAH2, FP-rhodamine activity probe, fluorescence polarization; inhibition, % at 3.39 µM; 340,000 compounds, 0.99% hits; AID 492956;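 active means inhibition above the mean over all tested compounds plus 3 SD, cut at about 30% in these data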;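 further: inhibitors block probe labeling of enzyme so polarization drops; 0% = enzyme with DMSO and 100% = wells lacking PAFAH2 protein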
# rCAG binder conf – r(CAG) RNA repeat binding, confirmation; shares compounds with rCAG RNA binder; TO-PRO-1 dye displacement fluorescence; inhibition, % at 3 µM; 4,300 compounds, 70% hits;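 active means inhibition above a per-plate cutoff, the mean inhibition of sample wells plus 3 SD, cut at about 35% in these data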;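 further: loss of TO-PRO-1 fluorescence as compound displaces dye from 1x1 AA loop RNA; 0% = DMSO only wells and 100% = 100 µM mitoxantrone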
# dCAG dye counter – DNA CAG dye complex inhibition counter-screen | shares compounds with rCAG RNA binder | d(CAG) DNA oligo TO-PRO-1 dye displacement, fluorescence | inhibition, % at 3 µM | 4,300 compounds, 94% hits;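 active means inhibition above its plate's cutoff, the mean test-well inhibition plus 3 SD, cut at about 4.8% in these data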;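 further: 0% = DNA dye mix with DMSO and 100% = 100 µM mitoxantrone; hits displace the dye from DNA and so lower well fluorescence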
# DNA CAG DR – disrupts DNA CAG TO-PRO-1 complex in dose response | IC50, µM | DNA CAG/GTC duplex TO-PRO-1 dye displacement fluorescence | 250 compounds, 20% hits | AID 686960 | shares compounds with rCAG RNA binder; in the data active means IC50 below about 10 µM
# The depositor's hits bear a star; / = no result shown. Most compounds without a hit are left out; they make up all but 2.9% or so of the library.
SMILES,ZTA counter,rCAG RNA binder,PAFAH1B3 inh,EBNA-1 inh,PAFAH1B2 FP inh,PAFAH2 FP inh,rCAG binder conf,dCAG dye counter,others
O=C(CSc1nc2ccccc2s1)NNC(=S)Nc1ccc(Cl)cc1,3,58*,7,-2,18,9,69*,30*,
CCOC(=O)c1c(NS(=O)(=O)c2ccc(Br)cc2)sc2c1CCC2,-8,68*,14,5,9,12,80*,34*,
NC(=O)c1ccc(NC(=O)COC(=O)c2cc3c(s2)CCC3)cc1,/,4,6,/,0,11,/,/,
COc1ccc(C)cc1NC(=S)NNC(=O)c1c(Br)cnn1C,18,54*,4,-2,3,6,25,4.4*,
N/C(=N\OC(=O)c1ccc([N+](=O)[O-])cc1)c1ccc(Br)cc1,20,2,5,0,7,-6,/,/,
Cc1c(C#N)c(O)[nH]c(=O)c1N=Nc1ccc(Cl)c(C(=O)O)c1,-1,-3,3,5,2,-5,/,/,
O=C(O)[C@H](Cc1ccccc1)NC(=O)C(c1ccccc1)(c1ccccc1)c1ccccc1,-1,38*,5,-17,2,5,53*,13*,
CCN(CC)S(=O)(=O)c1ccc(S(=O)(=O)Nc2ccc3c(c2)oc2ccccc23)cc1,-9,56*,-5,14,-4,-7,51*,18*,
Cc1ccc(S(=O)(=O)c2c(N)n(CCCO)c3nc4ccccc4nc23)cc1,-2,4,23,4,10,9,/,/,
O=C(NN=Cc1cc(Br)c(O)c(Br)c1)c1ccccc1NS(=O)(=O)c1cccs1,/,40*,30*,/,4,11,35*,10*,
O=C(NCCC1CCCCN1S(=O)(=O)c1ccccc1)C(=O)NCc1ccccc1 (stereo not drawn),-6,-7,13,6,15,3,/,/,
O=C(/C=C/c1ccc(Br)cc1)Nc1ccc(S(=O)(=O)Nc2ncccn2)cc1,19,38*,4,5,1,-6,24,5.9*,
Cc1cc(=O)oc2cc(NS(=O)(=O)c3ccccc3)ccc12,0,1,10,-13,6,6,/,/,
O=C(NC(=S)NNC(=O)[C@H]1C[C@@H]1c1ccccc1)c1ccc(F)cc1,-3,2,1,10,4,1,/,/,
Cc1ccc2nc(NC(=O)c3ccc(NS(=O)(=O)c4cccs4)cc3)sc2c1,8,43*,6,-4,3,1,61*,23*,
Cc1ccccc1N=Nc1ccc(O)c2ncccc12,5,7,9,-3,3,1,/,/,
Cc1cc(C)cc(NC(=S)N(Cc2cccc(Br)c2)CC2CCC(C(=O)O)CC2)c1 (stereo not drawn),8,7,8,8,7,-1,/,/,
C=CCN=C1NC(c2ccccc2C(F)(F)F)C(C(=O)OC)=C(C)N1Cc1ccccc1C(F)(F)F (stereo not drawn),/,0,/,/,/,/,/,/,
COc1cccc(-n2cc(C(=O)NCCCOC(C)C)c3ccccc3c2=O)c1,-14,-7,3,-6,-4,-4,/,/,
Cc1ccc(-n2c(SCC(=O)c3ccc(O)c(O)c3)nnc2-c2ccccc2)cc1,/,39*,/,/,/,/,37*,15*,
CCCOc1ccc(C(=O)NNC(=S)NC(=O)c2cccs2)cc1,12,41*,12,-11,7,7,35*,11*,
COc1cc(/C=C/C(=O)O)ccc1OS(=O)(=O)c1c(C)cc(C)cc1C,-8,36*,4,/,18,10,28,9.4*,
C[C@@H]1CCN(C2CC2)S(=O)(=O)c2c(cccc2N2CCC[C@H]2C)O1,/,6,/,/,/,/,/,/,
CN1/C(=C\C(=O)COC(=O)c2ccc(O)c(O)c2)C(C)(C)c2ccccc21,20,11,/,6,/,/,/,/,
